# In all, about 300,000 compounds went through this assay and about 5,200 (1.7%) were called active.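 Rule for the calls: active = mean replicate activation of at least 50% with a set share of replicates each reaching 50%; inconclusive = only one of those two conditions met; inactive = mean below 50% and too few replicates reaching it.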 The list comes from a sample in which actives are over-represented; it also holds similar structures and randomly drawn compounds.
# Assay: HSF-1 response element luciferase induction – NIH3T3-HGL cells, MG132 stress, luminescence, single point, primary screen (AID 504408);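 note: 0% = median of the neutral control wells and 100% = twice that signal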
# Settings: NIH3T3-HGL HSF-1 luciferase reporter, MG132, 8 h; at 9 µM; hits give high values; 100% = twice DMSO control signal
row,SMILES,activation
1,CC(=O)Nc1ccc(NC(=O)C(C)OC(=O)c2ccccc2C(=O)c2ccc(Cl)c([N+](=O)[O-])c2)cc1 (stereo not drawn),27.5% (inactive)
2,COc1cc(NC(=S)NCc2ccco2)c(OC)cc1Cl,62.1% (active)
3,CCOC(=O)C(C)n1cnc2sc(C)c(C)c2c1=O (stereo not drawn),6.07% (inactive)
4,O=C(COc1ccc(Cl)cc1)Nc1ccccc1CO,3.44% (inactive)
5,COc1cccc(NC(=O)CSc2nnc(-c3cccnc3)o2)c1,11.6% (inactive)
6,CCCCn1c(N)c(N(CC(C)C)C(=O)c2ccc(-n3c(C)ccc3C)cc2)c(=O)[nH]c1=O,4.3% (inactive)
7,CC(=O)c1sc(N/N=C\c2ccc(C)cc2)nc1C,38.3% (inactive)
8,Nc1cccnc1Sc1ccccc1,7.53% (inactive)
9,CSc1ccc(/C=N\NC(=O)COc2ccc(Cl)cc2Br)cc1,0.476% (inactive)
10,CCC(C)NC(=O)C1c2ccccc2C(=O)N1Cc1ccccc1 (stereo not drawn),16.4% (inactive)
11,CCCc1cc(=O)[nH]c2nnc(SCC(=O)Nc3nnc(SCC)s3)n12,-4.43% (inactive)
12,COc1ccccc1-c1nnc(-c2ccc(F)cc2)o1,38.9% (inactive)
13,COc1ccc(S(=O)(=O)N2CCCCC2)cc1NC(=O)C1CC(=O)N(c2ccc3c(c2)OCCO3)C1 (stereo not drawn),1.34% (inactive)
14,Cc1nc(NC(=O)c2ccc3c(c2)OCCO3)ccc1Br,58.7% (active)
15,O=C(/C=C\NCC(=O)c1ccccc1)c1ccccc1,16.4% (inactive)
16,CC1CCCCC1NC(=O)/C(C#N)=C/C=C/c1ccccc1[N+](=O)[O-] (stereo not drawn),53.4% (active)
17,CCC1CCC/C1=N\NC(=O)c1ccc(Cl)cc1 (stereo not drawn),9.99% (inactive)
18,Brc1ccccc1C1N=C(c2ccccc2)NO1 (stereo not drawn),9.38% (inactive)
19,CCOC(=O)CC1C(=O)NCCN1c1nc2c(C)cccn2c(=O)c1/C=C1\SC(=S)N(C(C)CC)C1=O (stereo not drawn),-29% (inactive)
20,OC(c1nc2ccccc2[nH]1)C(O)C(O)C(O)c1nc2ccccc2[nH]1 (stereo not drawn),1.21% (inactive)

row,SMILES,activation
1,COc1ccccc1C(=O)NCCC(=O)NN1C(=O)NC2(CCCCC2)C1=O,-5.35% (inactive)
2,COc1cccc(CC(=O)Nc2nc(-c3ccc(OC)c(OC)c3)cs2)c1,3.91% (inactive)
3,CN(C)c1ccnc(Oc2ccc(F)cc2)c1C#N,3.38% (inactive)
4,COc1cc(/C=N/Nc2nc3ccccc3s2)ccc1O,193% (active)
5,Nc1cccc(-c2cc(-c3ccccc3)nc(-c3cccc(N)c3)n2)c1,-6.32% (inactive)
6,Cc1cc(C)c(S(=O)(=O)n2cc(C(C)C(N)C(=O)O)c3ccccc32)c(C)c1 (stereo not drawn),0.109% (inactive)
7,Cc1ccc2nc(SCC(=O)Nc3cccc4ccccc34)nc(=O)n2c1,16.2% (inactive)
8,CN(c1ccccc1)S(=O)(=O)c1ccc(Cl)c(C(=O)NCCc2c[nH]c3ccccc23)c1,-1.41% (inactive)
9,C/C(=N\Nc1nc2ccccc2[nH]1)c1cccs1,106% (active)
10,CCCCn1c(N)c(N(CC(C)C)C(=O)CSc2ccc([N+](=O)[O-])cc2)c(=O)[nH]c1=O,-6.98% (inactive)
11,O=C(Nc1ccccc1)OCc1cn(-c2ccc(Cl)cc2)nn1,-2.71% (inactive)
12,COc1cc(C(=O)OCc2ccc([N+](=O)[O-])cc2)cc(OC)c1OC,12.4% (inactive)
13,Cc1ccc(-n2ncc3c(=O)[nH]cnc32)c(C)c1,-3.73% (inactive)
14,COCCCn1c(SCC(=O)Nc2oc(C)c3c(C)n[nH]c(=O)c23)nc2sc3c(c2c1=O)CCC3,0.458% (inactive)
15,O=C(CSc1ccc(-c2ccc(-n3cccn3)cc2)nn1)Nc1ccc([N+](=O)[O-])cc1,8.59% (inactive)
16,Cc1c(C(=O)NCc2ccccc2)cnn1-c1ccccc1,2.05% (inactive)
17,Cc1ccc(S(=O)(=O)N2CCN(C(=O)Cc3sc(C)nc3-c3ccc(F)cc3)CC2)c(C)c1,5.21% (inactive)
18,Cc1ccc2nc(NC(=O)CSc3nc(=O)n(CCCN(C)C)c4c3CCC4)sc2c1,2.36% (inactive)
19,CC(/C=N/NC(=O)c1ccncc1)=C\c1ccco1,27.6% (inactive)
20,Cc1cccc(C(=O)NCc2nnc(SC(C)C(=O)Nc3nnc(C)s3)n2C)c1 (stereo not drawn),-1.45% (inactive)

row,SMILES,activation
1,N#CCN(C(=O)COC(=O)C1CC2CCCC(C1)C2=O)c1ccccc1 (stereo not drawn),-11.4% (inactive)
2,Cc1cc(C)c(C)c(S(=O)(=O)Nc2cccnc2)c1C,-8.55% (inactive)
3,Cc1onc(NC(=O)c2ccc([N+](=O)[O-])o2)c1Br,52.4% (active)
4,C/C(=N\Nc1ncc(Cl)cc1Cl)c1cccs1,-33.8% (inactive)
5,COc1ccc(-c2csc3nc(-c4ccccc4F)oc(=O)c23)cc1OC,164% (active)
6,Clc1ccc(-c2ncc3ccccn23)c(Cl)c1,69.3% (active)
7,Nc1cc(N)nc(SCc2cccc(F)c2)n1,76.5% (active)
8,O=C(NNc1ncnc2c1cnn2-c1ccccc1)c1ccco1,13.2% (inactive)
9,O=C(/C=C/c1ccc2c(c1)OCO2)NCc1cn2cc(Cl)ccc2n1,1.53% (inactive)
10,CCOC(=O)C1=C(CSc2nccn2C)NC(=O)NC1c1ccc(OC)cc1 (stereo not drawn),30.7% (inactive)
11,COc1ccc(C(=O)N2CC3(C)CC2CC(C)(C)C3)cc1OC (stereo not drawn),-7.35% (inactive)
12,O=C(Cc1ccc(-c2ccccc2)cc1)NC(c1ccccc1)c1ccccc1,0.938% (inactive)
13,CCOC(=O)c1cc(NC(=O)c2cccnc2)ccn1,-78.8% (inactive)
14,Cc1cccc(NC(=O)c2ccc([N+](=O)[O-])o2)c1,56.4% (active)
15,O=C(COC(=O)c1ccccc1Br)Nc1nnc(-c2ccccc2)o1,-10.6% (inactive)
16,CN(c1cccc(NC(=O)Nc2ccc(Cl)cc2)c1)S(C)(=O)=O,115% (active)
17,Cc1cccc(C(C)C)c1NC(=O)COC(=O)C1CC(=O)N(Cc2ccccc2)C1 (stereo not drawn),4.94% (inactive)
18,CCN1C(=O)[C@H]2[C@@H](c3ccc(C)cc3)N3C(=O)N(c4cccc(Br)c4)C(=O)[C@@]3(CC)[C@H]2C1=O,-10.8% (inactive)
